DT40 TDP1 CPT: qHTS for Inhibitors of human tyrosyl-DNA phosphodiesterase 1 (TDP1): qHTS in cells in presence of CPT | 420,000 compounds, 12% hits | chicken DT40 Tdp1-/-;hTDP1 cells + 20 nM CPT, ATP luminescence, 48 h | Potency, µM (top dose mostly 46.2 µM), for inactives: at the top dose activity change, negative = growth inhibition, usual class: inhibitors; note: potency is the fitted concentration of half-maximal effect; nearly all actives have a fitted effect of over 55% in size
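Chicken DT40 Tdp1-/- cells complemented with human TDP1, 400 cells/well, exposed to compounds plus 20 nM camptothecin for at least 48 h at 37 C; viability read as ATP content by CellTiter-Glo luminescence.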
HT1080 IDH1KD tx: qHTS for induction of synthetic lethality in tumor cells producing 2HG: qHTS for the HT-1080-IDH1KD cell line; HT-1080 IDH1 knockdown viability, ATP luminescence, 48 h; Potency, µM (series often up to 46.1 µM), for the others: at the top dose activity, negative = toxicity, most hits filed as cytotoxic; 360,000 compounds, 2% hits;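 note: potency is the fitted concentration of half-maximal effect; 0% = DMSO wells and -100% = cell-free medium wells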
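Knockdown cells (IDH1KD HT-1080) received compounds 2 h after plating at 750 cells/well and were kept 48 h at 37 °C in 5% FBS RPMI. A CellTiter-Glo luminescence read gave % activity for curve fitting.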
TDP1 cell noCPT: qHTS for Inhibitors of human tyrosyl-DNA phosphodiesterase 1 (TDP1): qHTS in cells in absence of CPT; DT40 Tdp1-/- hTDP1 cells, no CPT, ATP luminescence, 48 h; Potency, µM (series often up to 46.2 µM), inactives show at the highest dose activity change, negative = growth inhibition, hits mostly inhibitors; 420,000 compounds, 15% hits; note: potency is the fitted concentration of half-maximal effect; nearly all actives have a fitted effect of over 55% in size
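A cellular qHTS used chicken DT40 cells lacking endogenous Tdp1 but carrying stably transfected human TDP1. Compounds were applied without camptothecin, and cell growth kinetics were judged by ATP-dependent luminescence after ≥48 hr.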
IL1B secr inh: qHTS for Inhibitors of Inflammasome Signaling: IL-1-beta AlphaLISA Primary Screen | activity change, % at 57.5 µM | 360,000 compounds, 4.7% hits | THP-1 LPS/ATP IL-1B secretion, AlphaLISA, 16 h; active compounds read low | AID 743279, 2014; in the data active = activity change below about -50%; inconclusive = mostly about -30% to -49%
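Secreted IL-1B measured by AlphaLISA bead assay after 16 h compound exposure of THP-1 cells; compounds (final up to 57.5 uM) added 1 h before LPS (250 ng/mL) and ATP (1.25 mM) stimulation; lower signal means less secretion.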
HT1080NT lethal: qHTS for induction of synthetic lethality in tumor cells producing 2HG: qHTS for the HT-1080-NT fibrosarcoma cell line. HT-1080-NT fibrosarcoma viability, CellTiter-Glo ATP luminescence, 48 h. Potency, µM (series often up to 46.1 µM), inactives show top-dose activity, negative = less viability, usual class: cytotoxic. 360,000 compounds, 1.6% hits;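 note: NT is the 2HG producing partner of a matched IDH1 knockdown line; potency is the fitted concentration of half-maximal effect; 0% = DMSO-treated cells and -100% = media-only wells without cells; nearly all actives have a fitted effect of over 55% in size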
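Viability of the 2HG-overproducing fibrosarcoma line after 48 hours of compound exposure at 37 degrees C was determined by luminescence with CellTiter-Glo, and concentration-effect curves were then fitted and categorized.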
* = called active by the depositor; [ ] = another dose, or the depositor's remark. The list is not random: actives were taken first. Their share in the collection is about 19%. Unless noted, calls come from the whole dose curve; as a rule, active = well fitted curve in the direction sought with a large enough effect; inconclusive = small, poorly fitted or top-dose-only effect, or another doubt; inactive = no such curve, though single readings can be large; an effect the other way counts as inactive or inconclusive. Unless noted, % is set by controls: 0 for no effect and ±100 for the full control effect.

Screening Cc1nc(-c2cccc(S(=O)(=O)N3CC(C)CC(C)C3)c2)cs1 (stereo not drawn) returned DT40 TDP1 CPT inconclusive, HT1080 IDH1KD tx -2%, TDP1 cell noCPT 13µM*, IL1B secr inh 9 and HT1080NT lethal 4%.
CCOC(=O)C1(C)CCN1C(=O)c1cc(OC)ccc1Br (stereo not drawn) was read as DT40 TDP1 CPT inconclusive, HT1080 IDH1KD tx 12%, TDP1 cell noCPT inconclusive, IL1B secr inh 60 and HT1080NT lethal 13%.
`CC(C)CC(=O)N1CCN(c2ccc(NC(=O)c3ccco3)cc2)CC1` gave DT40 TDP1 CPT -3%, HT1080 IDH1KD tx 19%, TDP1 cell noCPT 0%, IL1B secr inh -10 and HT1080NT lethal 13%.
CCC(=O)N1CCc2cc(S(=O)(=O)N3CCN(c4ccccn4)CC3)ccc21 was read as DT40 TDP1 CPT inconclusive, HT1080 IDH1KD tx -8%, TDP1 cell noCPT 12µM*, IL1B secr inh -5 and HT1080NT lethal -1%.
O=C(NC1CCCc2ccccc21)c1ccc2c(c1)sc1nc(-c3ccccc3)cn12 (stereo not drawn) was read as DT40 TDP1 CPT 8.2µM* and TDP1 cell noCPT 18µM*.
`CCCOc1ccc(/C=C/c2c([N+](=O)[O-])c(=O)n(C)c(=O)n2C)cc1` gave DT40 TDP1 CPT -22%, HT1080 IDH1KD tx -10%, TDP1 cell noCPT -17%, IL1B secr inh -77* and HT1080NT lethal 1%.
Cc1cccnc1Nc1nc(-c2ccccc2)cs1 was read as DT40 TDP1 CPT inconclusive, HT1080 IDH1KD tx -11%, TDP1 cell noCPT 0%, IL1B secr inh 40 and HT1080NT lethal -21%.
Screening COC(=O)c1cc(=O)n(CCc2ccccc2)c(=Nc2ccc(F)cc2)s1 returned DT40 TDP1 CPT inconclusive, HT1080 IDH1KD tx -18%, TDP1 cell noCPT inconclusive, IL1B secr inh 1 and HT1080NT lethal inconclusive.
`Cc1ccc(C)c(NC(=O)C2=CCN(S(=O)(=O)c3ccc(F)cc3)CC2)c1` gave DT40 TDP1 CPT -3%, HT1080 IDH1KD tx 0%, TDP1 cell noCPT -21%, IL1B secr inh -8 and HT1080NT lethal 9%.
Screening C[C@@H]1CN([C@@H](C)CO)C(=O)c2cc(Br)cnc2O[C@H]1CN(C)C(=O)Nc1ccc(F)cc1 returned DT40 TDP1 CPT -1%, HT1080 IDH1KD tx 1%, TDP1 cell noCPT -6%, IL1B secr inh 9 and HT1080NT lethal 5%.
Cc1ccc(/C=N/NC(=O)C(c2ccncc2)N2CCOCC2)cc1 (stereo not drawn) was read as DT40 TDP1 CPT 2%, HT1080 IDH1KD tx -15%, TDP1 cell noCPT -26%, IL1B secr inh 2 and HT1080NT lethal 1%.
CC1(Oc2ccccc2-c2ccno2)CCN(Cc2csc3ccccc23)C1 (stereo not drawn) was read as DT40 TDP1 CPT 18µM*, HT1080 IDH1KD tx inconclusive, TDP1 cell noCPT inconclusive, IL1B secr inh 0 and HT1080NT lethal -25%.
Screening Cc1cc(C)c(C(=O)Nn2c(C)nc3ccccc3c2=O)cc1C returned DT40 TDP1 CPT inconclusive, HT1080 IDH1KD tx 3%, TDP1 cell noCPT -21%, IL1B secr inh -6 and HT1080NT lethal 1%.
Screening O=C1c2sccc2-c2cccc3cccc1c23 returned DT40 TDP1 CPT inconclusive, HT1080 IDH1KD tx -10%, TDP1 cell noCPT inconclusive, IL1B secr inh -24 and HT1080NT lethal -13%.
COc1ccc(-c2cc(C3CCNCC3)[nH]n2)cc1 was read as DT40 TDP1 CPT inconclusive, HT1080 IDH1KD tx 8%, TDP1 cell noCPT inconclusive, IL1B secr inh -9 and HT1080NT lethal 4%.
`CC(NC(=O)[C@H](C)N1C(=O)N2CCc3c([nH]c4ccccc34)[C@@]2(C)C1=O)c1ccccc1` (stereo partly drawn) gave DT40 TDP1 CPT 16µM*, HT1080 IDH1KD tx -2%, TDP1 cell noCPT inconclusive, IL1B secr inh 15 and HT1080NT lethal 0%.
`CCOC(=O)c1ccccc1NC(=O)C1CC(=O)N(C2CCCC2)C1` (stereo not drawn) gave DT40 TDP1 CPT inconclusive, HT1080 IDH1KD tx -1%, TDP1 cell noCPT -17%, IL1B secr inh -6 and HT1080NT lethal -1%.
CCc1nnc(NC(=O)CN2CCC(O)(c3ccccc3OC)CC2)s1 was read as DT40 TDP1 CPT -23%, HT1080 IDH1KD tx 0%[9.24 µM], TDP1 cell noCPT -6%, IL1B secr inh 18 and HT1080NT lethal 1%.
For O=C(Nc1ccccc1)C1=C[C@@H](c2ccc(C(F)(F)F)cc2)C[C@@H](OCc2ccc(CO)cc2)O1 the results were DT40 TDP1 CPT 23µM*, HT1080 IDH1KD tx -27%, TDP1 cell noCPT 18µM*, IL1B secr inh -22 and HT1080NT lethal inconclusive.
Screening Oc1c(C(Nc2nccs2)c2ccc(C(F)(F)F)cc2)ccc2cccnc12 (stereo not drawn) returned DT40 TDP1 CPT inconclusive, HT1080 IDH1KD tx inconclusive, TDP1 cell noCPT inconclusive, IL1B secr inh -103* and HT1080NT lethal inconclusive.
CN(C)CC(O)COC(c1ccccc1)c1ccccc1 (stereo not drawn) was read as DT40 TDP1 CPT -9%, HT1080 IDH1KD tx 0%, TDP1 cell noCPT -11%, IL1B secr inh -19 and HT1080NT lethal -3%.
Screening CCNC(=S)N/N=C(\C)c1cccc(C(F)(F)F)c1 returned DT40 TDP1 CPT inconclusive, HT1080 IDH1KD tx -24%, TDP1 cell noCPT inconclusive, IL1B secr inh -23 and HT1080NT lethal 5%.
For O=C(NCCc1ccccc1)c1ccc(Cn2c(SCc3ccc(F)cc3)nc3cccnc32)cc1 the results were DT40 TDP1 CPT inconclusive and TDP1 cell noCPT -29%.
`Cc1cccc(NC(=O)C2CCN(C(=O)N3CCOc4ccccc43)CC2)c1C` gave DT40 TDP1 CPT inconclusive, HT1080 IDH1KD tx 0%, TDP1 cell noCPT inconclusive, IL1B secr inh inconclusive and HT1080NT lethal 11%.
C=CCn1c(C)cc(C(=O)COC(=O)CCc2cc(OC)c(OC)c(OC)c2)c1C was read as DT40 TDP1 CPT 0%, HT1080 IDH1KD tx 4%, TDP1 cell noCPT 0%, IL1B secr inh 11 and HT1080NT lethal 0%.
Cc1c(NC(=O)COc2cccc(Br)c2)c(=O)n(-c2ccccc2)n1C was read as DT40 TDP1 CPT 1%, HT1080 IDH1KD tx -3%, TDP1 cell noCPT -4%, IL1B secr inh 0 and HT1080NT lethal -1%.
CCC(=O)N1CCC1(C)C(=O)Nc1ccc(Cl)c(Cl)c1 (stereo not drawn) was read as DT40 TDP1 CPT -27%, HT1080 IDH1KD tx 12%, TDP1 cell noCPT inconclusive, IL1B secr inh 3 and HT1080NT lethal -4%.
Screening O=C(c1ccc(Cl)cc1)c1ccc(OCC(O)CN2CCOCC2)cc1 (stereo not drawn) returned DT40 TDP1 CPT 23µM*, HT1080 IDH1KD tx -4%, TDP1 cell noCPT 16µM*, IL1B secr inh -4 and HT1080NT lethal 0%.

Compound activity: PubChem BioAssay, National Center for Advancing Translational Sciences (NCATS)
